PostGolgi ctrl = growth of the yeast control strain, post-Golgi counter-screen; efflux-deficient yeast background strain, growth absorbance A615, 16 h; inhibition, % at 10 µM; hit rate 5% among 98,000
D1 allo mod = D1 dopamine receptor (human) allosteric modulation. P21728. HEK293 D1, CRE-luciferase, dopamine EC30 potentiation; actives deviate in either direction. B-score at 10 µM. hit rate 5.9% among 58,000. AID 641;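 active means luminescence count or its row- and column-corrected plate score outside the 99.7% band of the plate's sample wells, on either side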
PLAP activator = activates human placental alkaline phosphatase; purified PLAP enzyme, luminescent substrate read-out; active compounds read high; hit rate 1.2% among 96,000; activation fold at 20 µM; in the data active means activation fold above about 2
Target sequence (P05187 whole entry, looked up): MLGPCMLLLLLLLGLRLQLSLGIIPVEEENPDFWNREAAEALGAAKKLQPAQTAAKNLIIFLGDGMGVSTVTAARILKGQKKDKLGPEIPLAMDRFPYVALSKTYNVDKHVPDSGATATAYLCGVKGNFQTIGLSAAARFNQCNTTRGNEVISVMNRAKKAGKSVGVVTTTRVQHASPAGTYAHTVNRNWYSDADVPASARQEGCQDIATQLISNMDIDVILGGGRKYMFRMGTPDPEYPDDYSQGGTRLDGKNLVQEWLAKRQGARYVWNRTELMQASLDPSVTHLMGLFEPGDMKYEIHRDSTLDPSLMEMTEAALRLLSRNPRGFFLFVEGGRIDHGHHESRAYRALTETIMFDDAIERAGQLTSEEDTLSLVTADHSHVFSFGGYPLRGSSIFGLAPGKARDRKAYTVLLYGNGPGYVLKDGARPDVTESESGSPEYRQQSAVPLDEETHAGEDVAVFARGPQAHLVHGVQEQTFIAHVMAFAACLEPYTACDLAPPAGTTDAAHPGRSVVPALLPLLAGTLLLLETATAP
Cav32 inh = human Cav3.2 channel inhibition, primary screen | Cav3.2-expressing cells, Fluo-4 calcium fluorescence FDSS; active compounds read low | hit rate 4% among 100,000 | B-score at 10 µM | O95180;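 active means single-dose well whose peak fluorescence ratio is a statistical outlier from its plate by either plate-standardised score or position-corrected B-score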
hDAT+cocaine = modulates human dopamine transporter uptake under cocaine; hit rate 1.3% among 110,000; LLC-PK1 hDAT cells, [14C]-dopamine uptake with cocaine IC80; actives deviate in either direction; AID 449768; Q01959; B-score at 10 µM;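 active means Z score or B-score, a plate-position-corrected score, falls beyond the plate's 99.7% confidence bounds, in either direction; inactive means both scores lie inside the 99.7% bounds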
PostGolgi yeast = growth inhibition of a yeast mutant, post-Golgi transport screen; post-Golgi transport phenotypic cell assay; inhibition, % at 10 µM; hit rate 0.9% among 98,000; AID 739;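 further: yeast cells grown in 1536-well plates; yeast grown about 18 h at 30C before absorbance read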
Each line names hits and unclear results; the compound was inactive in the other large screens. This is a sample that favours compounds with a hit; in the whole collection about 12% have one here. Unless noted, no stated cut-off is given here; in the data, active means inhibition above about 30%; inactive means the rest.

Cc1c(C(=O)N2CCCCC2)sc(NC(=O)C23CC4CC(CC(C4)C2)C3)c1C#N	none (no result: PostGolgi ctrl, D1 allo mod, PLAP activator, PostGolgi yeast)
COCc1nnc(NC(=O)CSc2ccccc2)s1	hDAT+cocaine -2.6
COc1ccc(S(=O)(=O)Nc2ccc(C)cc2)cc1OC	none
CCCCCNC(=O)C(C#N)c1nc2ccccc2nc1N1CCCC1 (stereo not drawn)	Cav32 inh -7.07
Clc1ccccc1-c1nnc2sc(-c3ccc4c(c3)OCO4)nn12	none
CC(C)N(Cc1nc(-c2ccccc2)no1)C(=O)CN(C)S(=O)(=O)c1ccc(Br)cc1	PostGolgi ctrl 62 (no result: D1 allo mod)
Cc1cccc2cc(-c3nc4c(C)cccn4c3NCc3ccco3)c(=O)[nH]c12	PostGolgi ctrl 56, PostGolgi yeast 44 (no result: D1 allo mod)
COc1ccccc1CNC(=O)C1CC2Cn3c(nc4cc(Cl)c(Cl)cc43)C2N1C (stereo not drawn)	none (no result: PostGolgi ctrl, D1 allo mod, PLAP activator, PostGolgi yeast)
CC1CCN(C(=S)c2cn(Cc3ccc(F)cc3)c3ccccc23)CC1	none (no result: D1 allo mod)
COC(=O)c1ccccc1NC(=S)NC(NC(=O)c1ccccc1[N+](=O)[O-])C(Cl)(Cl)Cl (stereo not drawn)	Cav32 inh -8.5 (no result: D1 allo mod)
Cc1ccc(-c2nc3ccccc3s2)cc1S(=O)(=O)N1CCOCC1	PostGolgi ctrl 34 (no result: D1 allo mod)
COc1cccc(CNC(=O)C(CCSC)NS(=O)(=O)c2ccc3c(c2)oc(=O)n3C)c1 (stereo not drawn)	none (no result: Cav32 inh)
Cc1nn2c(-n3ccnc3)c3c(nc2c1-c1ccccc1)CCC3	PostGolgi ctrl 81, PostGolgi yeast 74
CC(C(=O)Nc1ccc2c(c1)OCCO2)N1CCN(C(=O)c2ccco2)CC1 (stereo not drawn)	none (no result: D1 allo mod, Cav32 inh)
Cc1ccc(C(=O)CSc2nnc(CNc3ccc(C)cc3C)n2Cc2ccco2)cc1	PostGolgi ctrl 40.5, Cav32 inh -9.75
Cc1cccc(N2CCN(C(=O)C(C)C)CC2)c1C	PostGolgi ctrl 85, PostGolgi yeast 91 (no result: D1 allo mod)
CCOc1cc(CNCCO)cc(Br)c1OCc1ccc(Cl)cc1Cl	PostGolgi ctrl 90 (no result: D1 allo mod)
O=C(Cn1c(=O)oc2cc(S(=O)(=O)N3CCCCCC3)ccc21)NC1CCCCC1	none (no result: D1 allo mod)
O=C(CSCC(=O)OCn1nnc2ccccc2c1=O)Nc1ccc(Cl)cc1	PostGolgi ctrl 32 (no result: Cav32 inh, hDAT+cocaine)
CCN1CCN(Cc2cccc(Oc3ccccc3)c2)CC1	PLAP activator 2.2 (no result: D1 allo mod)
Cc1ccc2c(CC(=O)OCc3nc(N)nc(Nc4ccccc4C)n3)coc2c1	PostGolgi ctrl 36
COc1ccc2c(c1)c1nnc(SCC(=O)N3C(C)CCCC3C)nc1n2C (stereo not drawn)	none
O=C(Nc1ccccc1C(=O)NCc1cccnc1)c1ccco1	none (no result: D1 allo mod)
O=C(CN1CCOc2ccccc21)N1CCN(c2cccc(Cl)c2)CC1	none (no result: PostGolgi ctrl, PLAP activator, PostGolgi yeast)
O=C(O)C(Cc1ccccc1)N1C(=O)c2ccccc2C1=O (stereo not drawn)	none (no result: D1 allo mod)
OCCN1CCN(CCCN2c3ccccc3Sc3ccc(C(F)(F)F)cc32)CC1	none (no result: PostGolgi ctrl, PLAP activator, PostGolgi yeast)
Cc1[nH]nc2c1C(c1ccc(-c3ccccc3C#N)o1)C(C#N)=C(N)O2 (stereo not drawn)	Cav32 inh -4.4
Cc1ccccc1-c1cc(-c2ccccc2O)n[nH]1	PostGolgi ctrl 52.1
Cc1ccc(C(=O)CN(C(=O)c2ccc(Cl)c(Cl)c2)N2C(=O)C3C4C=CC(C4)C3C2=O)cc1 (stereo not drawn)	none (no result: D1 allo mod)
CCOCCCn1c(-c2ccc(Cl)cc2)n[nH]c1=S	PLAP activator 2.4 (no result: D1 allo mod)
O=C(COc1cccc(Oc2ccccc2)c1)Nc1ncccn1	none
CCCCn1nc(-c2ccccc2)c2nc3ccccc3nc21	Cav32 inh -7.3 (no result: D1 allo mod)
O=c1c2ccccc2nnn1CSc1nnc(C2COc3ccccc3O2)n1-c1ccccc1 (stereo not drawn)	Cav32 inh -6.1
Cc1ccc(C(C)C)c(OC(=O)/C=C/c2ccccc2)c1	none (no result: D1 allo mod)
CCc1nc(N2CCN(Cc3ccc4c(c3)OCO4)CC2)c2oc3ccccc3c2n1	none (no result: D1 allo mod)
Oc1ccc(Cl)cc1/C=N/c1nccs1	Cav32 inh -3.4
C#CCOCCOCCOCCNc1nc(N2CCN(C(=O)C([C@@H](C)CC)n3cc(C(N)CO)nn3)CC2)nc(N2CCN(C(=O)C([C@@H](C)CC)n3cc(C(N)COC(=O)C(F)(F)F)nn3)CC2)n1 (stereo partly drawn)	none (no result: PostGolgi ctrl, D1 allo mod, PLAP activator, PostGolgi yeast)
CC(=O)c1sc(Nc2nc3ccc(F)cc3s2)nc1C	PLAP activator 2.3 (no result: D1 allo mod)
CCN(CCNC(=O)C1CCN(S(=O)(=O)c2cccc3nsnc23)CC1)c1ccccc1	D1 allo mod -2.9
O=C(Nc1nn[nH]n1)C12CC3CC(CC(C3)C1)C2	none (no result: D1 allo mod)
O=S(=O)(c1ccc2c(c1)nc(COc1ccc(Cl)cc1)n2CC1CCCO1)N1CCOCC1 (stereo not drawn)	none
CC(C)C(NS(=O)(=O)c1cccs1)C(=O)NCc1ccc2c(c1)OCO2 (stereo not drawn)	none
COc1cnn(-c2ccccc2)c(=O)c1SCc1ccc(Cl)cc1Cl	PostGolgi ctrl 36, Cav32 inh -4 (no result: D1 allo mod)
COc1cccc(OC)c1C(=O)n1nc(C)cc1C	none
Cc1cc(=O)oc2c(CN3CCCCC3)c(O)c(Cl)cc12	PostGolgi yeast 38.1
O=C(c1cc2c(=O)oc3ccccc3c2s1)N1CCN(c2ccccn2)CC1	none (no result: PostGolgi ctrl, PLAP activator, Cav32 inh, hDAT+cocaine, PostGolgi yeast)
Cc1ccc(-c2nc3cc(C)ccc3o2)cc1	none
O=C(CSc1cccc(C(F)(F)F)c1)Nc1ccc(Cl)cc1Cl	none (no result: D1 allo mod)
CCCn1cc(SCC(=O)Nc2ccc3c(c2)OCO3)c2ccccc21	Cav32 inh -4.55 (no result: D1 allo mod)
N#C/C(=C/c1ccc(Sc2nc3ccccc3[nH]2)o1)c1cccc(F)c1	PostGolgi ctrl 55, Cav32 inh -4.5 (no result: D1 allo mod)
CC1(C(=O)OCC(=O)c2c[nH]c3ccccc23)CC1(Cl)Cl (stereo not drawn)	none (no result: D1 allo mod, Cav32 inh, hDAT+cocaine)
Cc1cc(NC(=O)c2ccc(S(=O)(=O)N3CCOCC3)cc2)nc2c1c(=O)oc1ccccc12	PostGolgi yeast 31.3 (no result: D1 allo mod, Cav32 inh, hDAT+cocaine)
Cc1cc(SCC(=O)N2CCCC2)nc2ccccc12	none (no result: D1 allo mod)
N#C/C(=C/c1ccc(N2CCCCCC2)o1)c1ccc(Cl)cc1	Cav32 inh -5.72 (no result: D1 allo mod)
O=C(OCc1ccc2c(c1)OCO2)c1cccc(S(=O)(=O)N2CCCCC2)c1	PostGolgi ctrl 38 (no result: D1 allo mod)
O=C(CSc1nnc(NCc2ccccc2)s1)c1ccco1	none (no result: Cav32 inh)
O=C(CSc1ncn[nH]1)N1N=C2/C(=C/c3ccco3)CCCC2C1c1ccco1 (stereo not drawn)	Cav32 inh -4.1 (no result: D1 allo mod, PLAP activator)
CCOC(=O)c1ccc(NC(=O)c2nc[nH]c2C(=O)N[C@@H](CC(C)C)C(=O)OCc2ccccc2)cc1	none (no result: PostGolgi ctrl, D1 allo mod, PLAP activator, PostGolgi yeast)
C=CCn1c(N)c(C(=O)NCC2CCCO2)c2nc3ccccc3nc21 (stereo not drawn)	PostGolgi yeast 33.0
CC(C)N(Cc1nc(-c2ccccc2)no1)C(=O)C1CCCCC1	none (no result: D1 allo mod)
CCOc1ccc(OCC)c(-c2c(=O)n(OCc3ccc(C(C)(C)C)cc3)c3ccccc3[n+]2[O-])c1	none (no result: D1 allo mod)
CN(Cc1cccs1)C(=O)COc1ccc(-c2nnco2)cc1	none
O=C(Cn1ncc2c3ccccc3n(Cc3ccccc3)c2c1=O)N1CCN(c2ncccn2)CC1	hDAT+cocaine 1.8 (no result: D1 allo mod)

Bioassay records: PubChem BioAssay, several laboratories
